Out of some 360,000 compounds screened, about 1,700 (0.47%) were called active. Entries that show only a call come without a potency. Roughly 2% stayed inconclusive and do not appear here. Many of the other results were omitted from the sample, so actives are more common in it than they were. Unmarked numbers belong to inactive results. The call rests on the fitted dose curve; in most records, active means well fitted inhibition curve with a large enough effect; inconclusive means small, poorly fitted or top-dose-only effect; inactive means no such curve, though single readings can be large or run the other way.
Potency means the concentration at half of the fitted maximal effect.

In the experiment the target is Bifunctional 3'-5' exonuclease/ATP-dependent helicase WRN (Homo sapiens) (UniProt Q14191). Description: qHTS for Inhibitors of WRN Helicase. Further: nearly all actives have a fitted effect of over 55% in size. The settings on record: WRN helicase unwinding, fluorescent forked duplex, kinetic; series mostly up to 114 µM. The gist of the method: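 WRN at 20 nM final was preincubated with compound for 15 min at room temperature; reaction started with 100 nM forked duplex oligonucleotide carrying fluorophore and quencher plus 2 mM ATP (final). Unwinding followed kinetically by red fluorescence (ex 525/em 598 nm).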
Sequence of Bifunctional 3'-5' exonuclease/ATP-dependent helicase WRN (Homo sapiens) (Q14191 whole entry, looked up): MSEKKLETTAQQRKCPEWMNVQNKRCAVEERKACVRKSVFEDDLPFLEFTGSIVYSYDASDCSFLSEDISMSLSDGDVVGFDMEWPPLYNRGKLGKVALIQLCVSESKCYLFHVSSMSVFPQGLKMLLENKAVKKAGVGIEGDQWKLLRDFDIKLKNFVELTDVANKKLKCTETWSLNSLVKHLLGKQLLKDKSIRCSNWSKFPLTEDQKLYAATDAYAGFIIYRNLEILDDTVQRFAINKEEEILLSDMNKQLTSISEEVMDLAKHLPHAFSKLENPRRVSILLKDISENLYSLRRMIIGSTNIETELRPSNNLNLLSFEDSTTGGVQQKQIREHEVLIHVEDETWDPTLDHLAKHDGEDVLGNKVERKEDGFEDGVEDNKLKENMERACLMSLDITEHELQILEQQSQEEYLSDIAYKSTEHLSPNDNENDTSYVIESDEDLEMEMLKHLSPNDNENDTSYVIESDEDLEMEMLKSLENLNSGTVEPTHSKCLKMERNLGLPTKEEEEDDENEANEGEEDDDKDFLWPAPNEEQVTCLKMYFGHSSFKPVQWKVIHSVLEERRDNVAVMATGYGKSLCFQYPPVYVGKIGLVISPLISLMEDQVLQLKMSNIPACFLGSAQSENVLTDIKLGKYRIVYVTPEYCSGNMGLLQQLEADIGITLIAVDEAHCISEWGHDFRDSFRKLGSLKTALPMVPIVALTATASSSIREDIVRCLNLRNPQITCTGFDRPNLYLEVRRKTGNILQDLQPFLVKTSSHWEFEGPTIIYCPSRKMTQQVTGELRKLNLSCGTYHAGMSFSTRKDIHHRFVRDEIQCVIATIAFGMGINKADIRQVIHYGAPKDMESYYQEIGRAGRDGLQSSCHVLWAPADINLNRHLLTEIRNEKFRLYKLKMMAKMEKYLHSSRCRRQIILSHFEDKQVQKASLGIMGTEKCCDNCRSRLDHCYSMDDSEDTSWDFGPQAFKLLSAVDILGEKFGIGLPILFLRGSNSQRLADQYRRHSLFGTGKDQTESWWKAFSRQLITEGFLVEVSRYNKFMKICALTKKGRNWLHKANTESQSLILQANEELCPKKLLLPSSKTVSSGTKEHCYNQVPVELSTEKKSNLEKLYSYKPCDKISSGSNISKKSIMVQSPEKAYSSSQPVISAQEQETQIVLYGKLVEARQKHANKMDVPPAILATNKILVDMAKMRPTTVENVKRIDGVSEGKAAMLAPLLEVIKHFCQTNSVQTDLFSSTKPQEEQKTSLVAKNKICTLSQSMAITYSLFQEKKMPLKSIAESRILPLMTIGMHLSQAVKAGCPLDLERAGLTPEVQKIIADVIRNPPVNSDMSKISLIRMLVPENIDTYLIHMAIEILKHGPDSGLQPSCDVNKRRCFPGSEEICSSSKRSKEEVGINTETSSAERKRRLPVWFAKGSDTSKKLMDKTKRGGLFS
(Quantitative high-throughput screening tests each substance at several concentrations.)
Consider `Cc1ccc(S(=O)(=O)N2CCC(=O)N([C@H](COCc3ccccc3)Cc3ccccc3)CC2)cc1`, for which the Potency result is “inactive”.
On the same count and under the same terms, for `CCOC(=O)c1cc(-c2ccc(F)cc2)n(CC(=O)NCc2ccccn2)c1C` the value was “inactive”; for `O=C(CSC(=S)N1CCOCC1)c1ccccc1`, “inactive”.
Same read-out and setting: for `CN(CCOc1ccc(CC2SC(=O)NC2=O)cc1)c1ccccn1` (configuration not stated) the value was “inactive”.
Still for that read-out and setting: under `CCOC(=O)c1[nH]c2ccc(OC)cc2c1NC(=O)N1CCOCC1` stands “inactive”.
Take `CCc1ccc(CN(C)C(=O)CCc2nnc(-c3ccc(-c4ccccc4)cc3)o2)nc1`: the Potency entry was “inactive”.
Still for that read-out and setting: for `O=c1ccc2c(-c3ccccc3S(=O)(=O)O)c3ccc(O)c(O)c3oc-2c1O` the value was 0.212 µM (active); for `Cc1nc2ccc(S(=O)(=O)NCC(=O)O)cc2s1`, “inactive”; for `O=C(Nc1ccccc1Cl)/C(Cl)=C(\Cl)S(=O)c1ccccc1` (configuration not stated), 2.51 µM (active).
With `Cc1cccc(C)c1Nc1nnc(SCC(=O)NCCCN2CCCC2=O)s1`, the Potency result is “inactive”.
The same measure, in the same setting: for `CN(C)c1ccc(CSc2ccccc2)cc1` the value was “inactive”; for `CN1CCN(c2ccc(NC(=O)c3cc(Cl)c4c(c3)OCCO4)cc2)CC1`, “inactive”.
On the same count and under the same terms, under `C#CCN1C(=O)C(O)(CC(=O)c2cc(OC)ccc2OC)c2ccccc21` (configuration not stated) stands “inactive”; under `CC(=O)N(C1=C(Cl)C(=O)c2ccccc2C1=O)c1ccc(C(=O)O)cc1`, 35.5 µM (active).
Same read-out and setting: for `CCN(C(=O)COC(=O)/C=C/c1nc2ccccc2s1)C1CCS(=O)(=O)C1` (configuration not stated) the value was “inactive”.
With `COc1cc(OC)c(NC(=O)C2CCCN2C(=O)OCc2ccccc2)cc1Cl` (configuration not stated), the Potency result was “inactive”.
With `c1ccc(-n2cccc2)c(N2CCCCC2)c1`, the Potency entry was “inactive”.
Still for that read-out and setting: for `O=C(CSC(=S)N1CCOCC1)c1cc(Br)cc(Br)c1O` the value was 56.2 µM (active).
With `CCN(CC)S(=O)(=O)c1cccc(-c2n[nH]c(=S)n2/N=C/c2ccc(C(=O)OC)cc2)c1`, the activity change, negative = inhibition was -28.1% [at 57.1 µM].
As for `CC(NC(=O)C(=O)NN=C1CCC(C(C)(C)C)CC1)c1ccccc1` (configuration not stated), the Potency result is “inactive”.
The same measure, in the same setting: under `COc1ccc(Cl)cc1NC(=O)CCS(=O)(=O)c1ccc(Br)cc1` stands 44.7 µM (active).
Same read-out and setting: for `CN(C)NC(=O)C(NC(=O)c1ccc(N)cc1)C12CC3CC(CC(C3)C1)C2` (configuration not stated) the value was “inactive”.
In the case of `COc1ccc(S(=O)(=O)N2CCN(CC(=O)N3c4ccccc4CC3C)CC2)cc1OC` (configuration not stated), the Potency entry was “inactive”.
Same read-out and setting: under `O=C(NC1=CC(=O)c2ccccc2C1=O)c1ccccc1` stands “inactive”; under `CC12CCC(C(=O)N(CCC#N)CCC#N)(CC1=O)C2(C)C` (configuration not stated), “inactive”; under `COc1ccc(N(CC(=O)NCCSCc2cccc(Cl)c2)S(C)(=O)=O)cc1`, “inactive”.
Same read-out and setting: for `O=C(c1cccnc1)N(Cc1ccccc1)C(=O)c1cccnc1` the value was “inactive”.
Same read-out and setting: under `CCOC(=O)N1CCN(C(=O)c2ccc(CN(c3ccc(C)c(C)c3)S(C)(=O)=O)cc2)CC1` stands “inactive”; under `Cc1ccc(/C=C(\C#N)C(=O)Nc2cccc3ncccc23)o1`, 20 µM (active); under `O=C(CSc1nnc(-c2ccncc2)o1)NCc1ccc(Cl)cc1`, “inactive”.
For the molecule `Cc1cccc(CN2CCN(C3CN(Cc4cn(Cc5cc(C)cc(C)c5)nn4)S(=O)(=O)C3)CC2)c1` (configuration not stated), the Potency entry was “inactive”.
On the same count and under the same terms, for `O=C(Nc1ccc(OC(F)(F)F)cc1)c1ccc2c(c1)no[n+]2[O-]` the value was “inactive”; for `COc1ccc(CNC(=O)/C(C#N)=C/c2cccc(OC)c2OC)cc1`, “inactive”; for `CCN(CC)CCOc1ccc2c(c1)C(=NNC(=O)c1ccccn1)c1cc(OCCN(CC)CC)ccc1-2`, 35.5 µM (active).
On the same count and under the same terms, for `COCCNC(=O)CSc1nc(N)c(NC(=O)c2ccco2)c(=O)[nH]1` the value was “inactive”; for `O=C1Nc2ccccc2-n2nnnc2C1N1CCN(c2cccc(C(F)(F)F)n2)CC1` (configuration not stated), “inactive”.
Consider `CCc1nc2ccc(C(=O)NCc3ccc(OC)cc3)cn2c1N(CC)Cc1cccc(Br)c1`, for which the Potency result is “inactive”.
Same read-out and setting: under `C#CCOCCOCCOCCNc1nc(N2CCN(C(=O)C([C@@H](C)CC)n3cc(C(N)COC(=O)C(F)(F)F)nn3)CC2)nc(N2CCN(C(=O)[C@H](CCCCN)n3cc(C(N)CC(C)C)nn3)CC2)n1` (some centres not stated) stands “inactive”; under `O=C(Nc1ccccc1Cl)c1ccccc1S(=O)(=O)c1ccccc1[N+](=O)[O-]`, “inactive”.
On the same count and under the same terms, for `Cc1ccc(S(=O)(=O)NC[C@H]2O[C@@H](n3cnc4c(N)ncnc43)[C@H](O)[C@@H]2O)s1` the value was “inactive”; for `Cc1nnc(-c2ccc(Oc3ccc(C)c(C)c3)c([N+](=O)[O-])c2)o1`, “inactive”; for `Cc1ccc(S(=O)(=O)N(c2cccc(C)c2)C2CCS(=O)(=O)C2)cc1` (configuration not stated), “inactive”.
The same measure, in the same setting: under `COc1ccc2c(c1)c(=Cc1ccc(N(C)C)cc1)c1cc(-c3ccccc3)[n+](C)n12` stands 28.2 µM (active); under `CN1CCN(C(=O)c2ccc(-c3cc4nc(NCc5cccnc5)n(C)c(=O)c4s3)cc2)CC1`, “inactive”; under `O=C(/C=C/Sc1ncn[nH]1)c1ccc(Cl)cc1`, 35.5 µM (active).
For `Cc1c(NC(=O)COC(=O)/C=C/c2cccc(F)c2)c(=O)n(-c2ccccc2)n1C`, the Potency result was “inactive”.
The same measure, in the same setting: under `COC(=O)[C@@]1(Cc2ccc(F)cc2)[C@H]2c3cc(C(=O)N4CCCC4)n(C[C@H](O)CO)c3C[C@H]2CN1C(=O)c1ccccc1` stands “inactive”.
On the same count and under the same terms, for `COC(=O)/C=C\C(=O)Nc1cccc([N+](=O)[O-])c1` the value was 28.2 µM (active).
Still for that read-out and setting: for `C/C=C(/C)C(=O)Nc1cccc(C2=NOC3(C2)C[C@@H](C(N)=O)N(C(=O)C2(C)CC2)C3)c1` (some centres not stated) the value was “inactive”; for `Nc1nc2ncccn2c1-c1ccccc1`, “inactive”.
In the case of `O=c1/c(=C/c2ccc(CNS(=O)(=O)c3ccccc3)o2)sc2n1CCN=2`, the activity change, negative = inhibition was -17.2% [at 57.1 µM].
Turning to `CCOC(=O)COc1cc(OCC(=O)OCC)c2c(=O)cc(-c3ccccc3)oc2c1`, the Potency result was “inactive”.
On the same count and under the same terms, under `CSc1c(SCc2ccccc2)cnn(Cc2ccccc2)c1=O` stands “inactive”; under `CC(C)C[C@H]1CNC(=S)N1C[C@H]1CCCN1C[C@H](Cc1ccc(O)cc1)N1C[C@H](Cc2ccc(O)cc2)N(CC2CCCCC2)C1=S`, “inactive”.
The same measure, in the same setting: under `NC(=O)CSC1=Nc2ccccc2C2=NC(CCC(=O)NCc3ccc(F)cc3)C(=O)N12` (configuration not stated) stands “inactive”; under `C#CCOCCOCCOCCNc1nc(N2CCN(C(=O)CCCCCCCCCCNC(=O)[C@H]([C@@H](C)CC)n3cc(CCCCN=C(N)N)nn3)CC2)nc(N2CCN(C(=O)CCCCCCCCCCNC(=O)[C@H](CO)n3cc(CCCSC)nn3)CC2)n1`, 25.1 µM (active).
Still for that read-out and setting: for `C[C@H]1CN([C@@H](C)CO)C(=O)CCCn2nncc2CO[C@@H]1CN(C)S(=O)(=O)c1cccc(C#N)c1` the value was “inactive”.

(Values after PubChem BioAssay AID651768 (National Center for Advancing Translational Sciences (NCATS), 2012).)
